For seven compounds, Potency and outcome results are on record in PubChem BioAssay (NCATS).

The nature of experiment [1]: qHTS Screen of the MIPE 4.0 Collection Against Ewings Sarcoma (TC32) (AID 1259256). Also: nearly all actives have a fitted effect of over 45% in size. Also: potency is read from the fitted curve at half-maximal effect. The method, boiled down: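 Measured: ATP luminescence (CellTiter-Glo) 10 min after reagent addition, following 48 h drug treatment. Relative luciferase units converted to percent activity, with no-cell wells as full and DMSO wells as zero inhibition.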
A general note: Quantitative high-throughput screening tests each substance at several concentrations.

Experiment [2] in a line: P-glycoprotein substrates identified in KB-3-1 adenocarcinoma cell line, qHTS therapeutic library screen (AID 1346986). Also: nearly all actives have a fitted effect of over 60% in size.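 Also: potency is read from the fitted curve at half-maximal effect; potency is for cytotoxicity meaning loss of cell viability.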 An outline of the steps: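 Using luminescence to quantify ATP, parental and P-gp-overexpressing KB cells were compared after 72 h compound titration. KB-8-5-11 was also run with the P-gp inhibitor tariquidar.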
Experiment [3] in a line: P-glycoprotein substrates identified in KB-8-5-11 adenocarcinoma cell line, qHTS therapeutic library screen (AID 1346987). Also: nearly all actives have a fitted effect of over 65% in size. Also: potency is read from the fitted curve at half-maximal effect. An outline of the steps: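 Human cervical adenocarcinoma KB-8-5-11 cells, selected in colchicine to over-express P-gp and assayed without it, were exposed for 72 h to titrated compounds. An ATP-based luminescent viability signal gave AC50.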
Experiment [4] in a line: Natriuretic polypeptide receptor (hNpr1) antagonism - Pilot counterscreen GloSensor control cell line (AID 1347045; calls by dose curve; also: series mostly up to about 38 µM). The method, boiled down: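 The SNP-driven cGMP luminescence signal (50 uM, 20 min, room temperature) was measured in GloSensor HEK293 control cells. Compounds were tested as a LOPAC titration series and preincubated for 30-50 min.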
(In general: A counterscreen serves to expose hits that act by an unwanted route or on another target.)

Experiment [5] has as its target Atrial natriuretic peptide receptor 1 (Homo sapiens) (UniProt P16066). As to the kind of experiment: Natriuretic polypeptide receptor (hNpr1) antagonism - Pilot screen (AID 1347049; calls by dose curve;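 also: HEK293 cells with hNpr1 and GloSensor cGMP luciferase stimulated by 0.1 nM hNppA; agonist-evoked cGMP luminescence read 20 min after hNppA addition; series mostly up to about 58 µM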). An outline of the steps:
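Cells expressing receptor plus cGMP biosensor are seeded and incubated overnight at 37C, then loaded with GloSensor reagent (2% final) at room temperature for 2 h. Library compounds go on for 30 min. A pre-read precedes agonist (hNppA, 0.1 nM final) and a 20-min readout.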

The target of experiment [6] is Atrial natriuretic peptide receptor 2 (Homo sapiens) (UniProt P20594). The experiment is described as follows: Natriuretic polypeptide receptor (hNpr2) antagonism - Pilot subtype selectivity assay (AID 1347050; calls by dose curve). An outline of the steps:
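Read-out: GloSensor luminescence (CCD imager), baseline vs post-stimulation. HEK293 cells expressing hNpr2; compounds pre-incubated 30-50 min at ambient temperature; hNppC 1 nM final, 20 min.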

Experiment [7] in a line: NS1 protein of Zika virus - qHTS assay to identify small molecule inhibitors in human HEK 293 cells (AID 1347053). Also: nearly all actives have a fitted effect of over 55% in size. Also: potency is read from the fitted curve at half-maximal effect. An outline of the steps: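 TR-FRET signal from two anti-ZIKV NS1 antibodies quantified NS1 in HEK 293 cells 24 h after MR766 infection at MOI = 0.5; compounds were added 1 h before virus. Uninfected cells and infected cells defined the NS1 normalization range.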

The target of experiment [8] is Parathyroid hormone/parathyroid hormone-related peptide receptor (Homo sapiens) (UniProt Q03431). The experiment is described as follows: qHTS for PTHR1 Agonists: Optimization Screen against the NCGC LOPAC library (AID 1347079).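 Also: GloSensor cAMP luminescence in HEK-293 GP2 cells expressing human PTHR1 with IBMX.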 The method, boiled down:
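Signal increase flags agonism. GP2 cells, derived from HEK-293, express human PTHR1 and a GloSensor cAMP construct.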

Experiment [9] is described as follows: qHTS of pediatric cancer cell lines to identify multiple opportunities for drug repurposing: Primary screen for TC32 cells (AID 1347089). Also: nearly all actives have a fitted effect of over 60% in size. Also: potency is read from the fitted curve at half-maximal effect. The method, boiled down: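 TC32 cells, 500-1,000/well in growth medium, compound-treated 48 h at 37 °C; viability from CellTiter-Glo luminescence. Primary screen: MIPE 11-point (0.78 nM–46 µM final), NPC 8-point (0.59 nM–46 µM final); confirmatory at 11-point dilutions.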

The nature of experiment [10]: qHTS of pediatric cancer cell lines to identify multiple opportunities for drug repurposing: Primary screen for DAOY cells (AID 1347090). Also: nearly all actives have a fitted effect of over 55% in size. Also: potency is read from the fitted curve at half-maximal effect. The method, boiled down:
(§1)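 Eight- or eleven-point concentration series, 48 h treatment at 37 degrees C in growth media; readout CellTiter-Glo luminescence. Potency and efficacy were taken from the concentration-response curves.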

A short description of experiment [11]: qHTS of pediatric cancer cell lines to identify multiple opportunities for drug repurposing: Primary screen for SJ-GBM2 cells (AID 1347091). Also: potency is read from the fitted curve at half-maximal effect. An outline of the steps:
as §1

A short description of experiment [12]: qHTS of pediatric cancer cell lines to identify multiple opportunities for drug repurposing: Primary screen for A673 cells (AID 1347092). Also: nearly all actives have a fitted effect of over 45% in size. Also: potency is read from the fitted curve at half-maximal effect. The method, boiled down: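 A673 cells (500-1,000 cells/well) were treated 48 hours at 37 degrees C with compounds at 11-point (0.78 nM to 46 µM) or 8-point (0.59 nM to 46 µM) dilutions. Viability read by CellTiter-Glo luminescence; concentration-response curves fitted.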

Experiment [13] can be described thus: qHTS of pediatric cancer cell lines to identify multiple opportunities for drug repurposing: Primary screen for SK-N-MC cells (AID 1347093). Also: potency is read from the fitted curve at half-maximal effect. The method, boiled down:
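Metabolically active cells were quantified by ATP-dependent luminescence (CellTiter-Glo, 15 min at room temperature) following 48 h treatment. Cells had been plated at 500-1,000 per well and settled for 5 h beforehand.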

Experiment [14] can be described thus: qHTS of pediatric cancer cell lines to identify multiple opportunities for drug repurposing: Primary screen for BT-37 cells (AID 1347094). Also: potency is read from the fitted curve at half-maximal effect. The method, boiled down: (§2)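 Following a 5-hour attachment period, cells at 500-1,000/well received compounds and were cultured for 48 hours. CellTiter-Glo was added and luminescence read to estimate viable, metabolically active cells.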

Experiment [15] is described as follows: qHTS of pediatric cancer cell lines to identify multiple opportunities for drug repurposing: Primary screen for NB-EBc1 cells (AID 1347095). Also: potency is read from the fitted curve at half-maximal effect. An outline of the steps: as §2
Experiment [16] can be described thus: qHTS of pediatric cancer cell lines to identify multiple opportunities for drug repurposing: Primary screen for U-2 OS cells (AID 1347096). Also: nearly all actives have a fitted effect of over 50% in size. Also: potency is read from the fitted curve at half-maximal effect. An outline of the steps:
(§3)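 Cells (500-1,000/well) in growth media were settled 5 h at 37 degrees C, then given compounds for 48 h. Viability was read as CellTiter-Glo luminescence. Primary runs used MIPE at 11 points (0.78 nM-46 µM) and NPC at 8 points (0.59 nM-46 µM); follow-ups used 11 points.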

Experiment [17] can be described thus: qHTS of pediatric cancer cell lines to identify multiple opportunities for drug repurposing: Primary screen for Saos-2 cells (AID 1347097). Also: nearly all actives have a fitted effect of over 40% in size. Also: potency is read from the fitted curve at half-maximal effect. An outline of the steps:
as §2

A short description of experiment [18]: qHTS of pediatric cancer cell lines to identify multiple opportunities for drug repurposing: Primary screen for NB1643 cells (AID 1347099). Also: nearly all actives have a fitted effect of over 50% in size. Also: potency is read from the fitted curve at half-maximal effect. The method, boiled down:
as §2

Experiment [19] can be described thus: qHTS of pediatric cancer cell lines to identify multiple opportunities for drug repurposing: Primary screen for LAN-5 cells (AID 1347100). Also: potency is read from the fitted curve at half-maximal effect. An outline of the steps:
as §3

Experiment [20] can be described thus: qHTS of pediatric cancer cell lines to identify multiple opportunities for drug repurposing: Primary screen for SK-N-SH cells (AID 1347098). Also: potency is read from the fitted curve at half-maximal effect; nearly all actives have a fitted effect of over 65% in size. The method, boiled down: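 Cells (500-1,000/well) rested 5 h, then received compounds for 48 h; metabolically active cells were measured by CellTiter-Glo luminescence. Final concentrations spanned up to 46 µM (MIPE, 11-point) or 0.59 nM-46 µM (NPC, 8-point) in primary screens, 11-point in follow-ups.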

Where “and” joins values, the source holds several entries; their conditions need not be identical. Identical values can stand only once. Results filed as inconclusive are left out. Calls of active or inactive are those of the source. Unless noted, calls follow the shape of the dose curve; as a rule, active = well fitted curve in the direction sought with a large enough effect; inconclusive = small, poorly fitted or top-dose-only effect, or another doubt; inactive = no such curve, though single readings can be large; an effect the other way counts as inactive or inconclusive.

Sequence of Atrial natriuretic peptide receptor 1 (Homo sapiens) (P16066 whole entry, looked up): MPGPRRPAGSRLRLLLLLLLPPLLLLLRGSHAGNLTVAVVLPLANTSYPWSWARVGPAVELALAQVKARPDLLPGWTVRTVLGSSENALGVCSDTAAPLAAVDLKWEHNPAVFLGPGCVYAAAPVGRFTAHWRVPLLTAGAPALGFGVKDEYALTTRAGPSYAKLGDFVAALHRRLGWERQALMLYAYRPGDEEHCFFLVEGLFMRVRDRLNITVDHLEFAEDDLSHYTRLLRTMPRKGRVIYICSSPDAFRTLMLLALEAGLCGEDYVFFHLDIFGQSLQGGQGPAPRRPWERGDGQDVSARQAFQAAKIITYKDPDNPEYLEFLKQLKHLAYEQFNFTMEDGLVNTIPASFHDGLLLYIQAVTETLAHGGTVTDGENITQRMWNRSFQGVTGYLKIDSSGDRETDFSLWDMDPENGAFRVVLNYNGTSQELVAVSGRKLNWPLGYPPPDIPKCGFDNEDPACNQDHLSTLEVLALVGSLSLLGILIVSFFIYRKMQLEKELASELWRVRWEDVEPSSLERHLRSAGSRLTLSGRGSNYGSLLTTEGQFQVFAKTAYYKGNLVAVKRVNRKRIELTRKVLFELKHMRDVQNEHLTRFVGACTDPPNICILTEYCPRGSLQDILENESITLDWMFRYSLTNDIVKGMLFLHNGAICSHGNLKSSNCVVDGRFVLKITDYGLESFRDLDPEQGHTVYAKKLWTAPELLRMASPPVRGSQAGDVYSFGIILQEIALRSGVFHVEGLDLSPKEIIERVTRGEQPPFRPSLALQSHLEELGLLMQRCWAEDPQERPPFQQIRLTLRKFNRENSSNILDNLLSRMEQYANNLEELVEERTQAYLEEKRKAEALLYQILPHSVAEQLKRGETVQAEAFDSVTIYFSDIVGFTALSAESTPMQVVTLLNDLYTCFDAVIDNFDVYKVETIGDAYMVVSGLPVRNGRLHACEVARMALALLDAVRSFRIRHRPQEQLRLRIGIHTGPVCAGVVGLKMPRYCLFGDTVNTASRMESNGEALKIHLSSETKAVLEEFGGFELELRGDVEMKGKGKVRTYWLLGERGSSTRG
Sequence of Parathyroid hormone/parathyroid hormone-related peptide receptor (Homo sapiens) (Q03431 whole entry, looked up): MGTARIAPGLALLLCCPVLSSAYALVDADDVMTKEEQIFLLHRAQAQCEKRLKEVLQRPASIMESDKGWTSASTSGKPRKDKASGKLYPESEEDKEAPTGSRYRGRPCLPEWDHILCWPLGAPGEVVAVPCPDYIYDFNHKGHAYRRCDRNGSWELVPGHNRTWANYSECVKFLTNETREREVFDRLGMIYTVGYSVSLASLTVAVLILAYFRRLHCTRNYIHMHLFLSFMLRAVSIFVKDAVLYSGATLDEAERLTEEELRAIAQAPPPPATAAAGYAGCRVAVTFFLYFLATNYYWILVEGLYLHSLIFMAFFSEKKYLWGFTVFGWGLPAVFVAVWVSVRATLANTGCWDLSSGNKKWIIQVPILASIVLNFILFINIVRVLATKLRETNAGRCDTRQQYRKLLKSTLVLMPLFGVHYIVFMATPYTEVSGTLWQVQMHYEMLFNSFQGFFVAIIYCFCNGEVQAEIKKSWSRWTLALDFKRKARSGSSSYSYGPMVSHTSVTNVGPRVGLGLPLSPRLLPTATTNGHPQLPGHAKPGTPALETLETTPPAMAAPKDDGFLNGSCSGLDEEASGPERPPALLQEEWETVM
Sequence of Atrial natriuretic peptide receptor 2 (Homo sapiens) (P20594 whole entry, looked up): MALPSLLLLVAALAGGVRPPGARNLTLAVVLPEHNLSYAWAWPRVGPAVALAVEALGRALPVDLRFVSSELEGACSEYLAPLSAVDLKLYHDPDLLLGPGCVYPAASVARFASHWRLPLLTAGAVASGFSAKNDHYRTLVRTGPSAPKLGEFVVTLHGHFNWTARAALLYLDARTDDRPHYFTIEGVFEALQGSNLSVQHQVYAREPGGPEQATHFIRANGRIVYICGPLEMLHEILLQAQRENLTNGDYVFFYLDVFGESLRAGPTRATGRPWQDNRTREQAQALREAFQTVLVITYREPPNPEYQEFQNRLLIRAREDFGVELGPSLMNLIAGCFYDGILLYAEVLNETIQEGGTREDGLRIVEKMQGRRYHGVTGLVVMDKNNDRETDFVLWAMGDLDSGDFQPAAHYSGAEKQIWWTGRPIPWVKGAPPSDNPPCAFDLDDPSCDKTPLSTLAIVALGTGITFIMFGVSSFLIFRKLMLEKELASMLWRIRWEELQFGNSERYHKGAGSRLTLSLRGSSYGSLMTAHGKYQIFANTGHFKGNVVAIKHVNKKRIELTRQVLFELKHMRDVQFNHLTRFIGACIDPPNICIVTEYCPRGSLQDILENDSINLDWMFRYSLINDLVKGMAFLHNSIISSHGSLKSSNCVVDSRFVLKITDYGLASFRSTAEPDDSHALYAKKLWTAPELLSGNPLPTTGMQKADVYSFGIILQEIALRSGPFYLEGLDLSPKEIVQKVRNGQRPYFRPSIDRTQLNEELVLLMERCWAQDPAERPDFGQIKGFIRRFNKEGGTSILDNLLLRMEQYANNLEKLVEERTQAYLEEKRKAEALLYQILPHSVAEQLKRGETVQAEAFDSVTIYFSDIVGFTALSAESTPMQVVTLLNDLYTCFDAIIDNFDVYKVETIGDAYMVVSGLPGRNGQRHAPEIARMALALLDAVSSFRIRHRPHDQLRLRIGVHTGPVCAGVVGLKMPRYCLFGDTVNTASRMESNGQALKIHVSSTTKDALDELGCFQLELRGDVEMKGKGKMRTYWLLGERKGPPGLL

With `O=c1[nH]c(=O)n([C@H]2C[C@@H](O)[C@@H](CO)O2)cc1C=CBr`, the Potency result in experiment [1], in experiment [2], in experiment [3], in experiment [7], in [9] and in [10] was “inactive” in each case. The Potency entry in experiment [11], in experiment [12], in [13], in [14], in experiment [15] and in experiment [16] was “inactive” in each case. Moreover, the Potency entry in experiment [17], in experiment [18] and in experiment [19] was “inactive” throughout. In addition, the outcome in experiment [4], in experiment [5], in experiment [6] and in experiment [8] was inactive.
Regarding `Cc1cnc(Nc2ccc(N3CCN(C)CC3)cc2)nc1Nc1cccc(S(=O)(=O)NC(C)(C)C)c1`, the Potency is 2350 nM (active) in [1]; 3260 nM (active) in experiment [2]; 11.8 µM (active) and 7.31 µM (active) in [3]; 16600 nM (active) in [7]; 10400 nM (active) in experiment [9]; 14800 nM (active) in experiment [10]. Moreover, the Potency was 1180 nM (active) in experiment [12]; 1050 nM (active) in experiment [13]; 21700 nM (active) in experiment [14]; 1870 nM (active) in experiment [15]; 4690 nM (active) in [17]; 3040 nM (active) in experiment [20]. In addition, the Potency in [18] was 3720 nM (active); in experiment [19], 743 nM (active). In experiment [16], the Potency result was “inactive”.
Take `O=C(O)C[C@H](O)C[C@H](O)C=Cc1c(C2CC2)nc2ccccc2c1-c1ccc(F)cc1`: the Potency is 1050 nM (active) in experiment [1]; 7.43 µM (active) in experiment [3]; 11700 nM (active) in [9]; 1180 nM (active) in experiment [10]; 11800 nM (active) in experiment [11]; 3720 nM (active) in [12]. Further, the Potency in [13] is 4690 nM (active); in [14], 15300 nM (active); in [15], 20900 nM (active); in experiment [16] it was 9350 nM (active); in experiment [17], 833 nM (active); in [18], 9350 nM (active). Besides, the Potency entry in experiment [7] was “inactive”.
In the case of `CC(C=CC(=O)NO)=C[C@@H](C)C(=O)c1ccc(N(C)C)cc1`, the Potency in experiment [1] was 332 nM (active); in experiment [3] it was 1.05 µM (active); in experiment [9] it was 2340 nM (active); in [10], 1480 nM (active); in experiment [11], 1870 nM (active); in experiment [12], 590 nM (active). Also, the Potency is 264 nM (active) in experiment [13]; 1220 nM (active) in experiment [14]; 418 nM (active) in experiment [15]; 1480 nM (active) in [16]; 935 nM (active) in [17]; 935 nM (active) in experiment [18]. For the same compound, in experiment [19], the Potency is 590 nM (active). Moreover, the Potency result in experiment [7] is “inactive”.
For `O=C(O)c1ccc(Nc2ncc3c(n2)-c2ccc(Cl)cc2C(c2c(F)cccc2F)=NC3)cc1`, the Potency is 590 nM (active) in experiment [1]; 820 nM (active) in experiment [2]; 4690 nM (active) in experiment [12]; 662 nM (active) in experiment [13]; 66.2 nM (active) in experiment [15]; 29.6 nM (active) in experiment [19]. The Potency result in [7] and in experiment [16] was “inactive” each time.
`C=CC[C@@H]1C=C(C)C[C@H](C)C[C@H](OC)[C@H]2O[C@@](O)(C(=O)C(=O)N3CCCC[C@H]3C(=O)O[C@H](C(C)=C[C@@H]3CC[C@H](O)[C@H](OC)C3)[C@@H](C)[C@@H](O)CC1=O)[C@@H](C)C[C@@H]2OC`: the Potency was 1480 nM (active) in experiment [1]; 8330 nM (active) in [13]; 1720 nM (active) in experiment [14]; 1870 nM (active) in experiment [17]; 6070 nM (active) in [20]. Also, the Potency entry in experiment [2], in experiment [9], in [10], in experiment [12], in [15] and in experiment [16] was “inactive” throughout.
On to `O=C(C=CC#Cc1cccc(NS(=O)(=O)c2ccccc2)c1)NO`, for which the Potency was 833 nM (active) in experiment [1]; 4.69 µM (active) in [3]; 13200 nM (active) in [7]; 7390 nM (active) in experiment [9]; 2960 nM (active) in experiment [10]; 1660 nM (active) in experiment [11]. For the same compound, the Potency was 1480 nM (active) in [12]; 590 nM (active) in [13]; 4850 nM (active) in [14]; 833 nM (active) in experiment [15]; 2960 nM (active) in experiment [16]; 2350 nM (active) in experiment [17]. In addition, the Potency in [20] is 3410 nM (active); in experiment [18], 1180 nM (active); in [19], 1180 nM (active).
